Screening results deposited in PubChem BioAssay by several laboratories.
GDH-TPI counter = GDH-TPI coupled enzyme inhibition counter-screen | 1.2% of 360,000 active | inhibition, % at 4.8 µM | GDH-TPI coupled enzyme counterscreen, NADH absorbance; in the data active = inhibition above about 30%;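 note: 0% = DMSO wells and 100% = wells lacking the enzyme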
Mtb hypoxia rep = inhibitors of hypoxia-regulated fluorescent reporter in Mycobacterium tuberculosis; 0.1% of 300,000 active; fluorescence inhibition, % (test concentration not listed); M. tuberculosis hypoxia-regulated fluorescent reporter, fluorescence; in the data active = fluorescence inhibition mostly above about 23%, no sharp cut-off; inactive = mostly below about 17%
Mtb FBA inh = Mtb fructose-bisphosphate aldolase inhibition; inhibition, % at 1 µM; 2.3% of 360,000 active; P9WQA3; AID 588726; purified M. tuberculosis FBA, fluorescence read-out; in the data active = inhibition above about 27%;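 note: 0% = vehicle and 100% = reference inhibitor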
FadD28 binding = M. tuberculosis FadD28 bisubstrate binding inhibition; FadD28 bisubstrate probe binding, fluorescence polarization; inhibition, % at 12.5 µM; 0.22% of 360,000 active; AID 588549; in the data active = inhibition above about 8.5%, passing the limit was not always enough
Rv3671c protease = Rv3671c (M. tuberculosis) protease inhibition. P9WHR9. inhibition, % at 5.96 µM. 0.048% of 320,000 active. AID 2606; in the data active = inhibition above about 38%;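 note: extracellular domain of Rv3671c used as enzyme; 0% = enzyme with DMSO and 100% = no enzyme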
Target sequence (P9WHR9 whole entry, looked up, the tested form may be a part): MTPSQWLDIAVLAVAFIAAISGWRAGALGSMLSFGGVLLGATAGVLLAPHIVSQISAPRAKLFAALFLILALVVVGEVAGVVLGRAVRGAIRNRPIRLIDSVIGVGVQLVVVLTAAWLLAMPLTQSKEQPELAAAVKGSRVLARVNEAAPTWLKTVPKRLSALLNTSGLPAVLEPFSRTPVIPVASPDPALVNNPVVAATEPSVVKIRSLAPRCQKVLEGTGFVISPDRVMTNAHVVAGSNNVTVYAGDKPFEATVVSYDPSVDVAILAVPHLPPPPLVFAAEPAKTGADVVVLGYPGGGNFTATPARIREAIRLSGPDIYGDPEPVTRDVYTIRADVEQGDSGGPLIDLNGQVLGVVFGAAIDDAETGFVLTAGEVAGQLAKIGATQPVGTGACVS
Mtb UGM inh = blocks M. tuberculosis UGM enzyme; purified UGM, fluorescence polarization probe displacement; inhibition, % at 10 µM; 0.06% of 320,000 active; AID 504406; in the data active = inhibition above about 10%, passing the limit was not always enough
Numbers without * were called inactive; . = no result shown; + = active, no number. Only some compounds are listed: those with a hit (about 3.5% of all), similar ones and a draw of the others.

SMILES | GDH-TPI counter | Mtb hypoxia rep | Mtb FBA inh | FadD28 binding | Rv3671c protease | Mtb UGM inh
CC(=NNC(=O)CCc1ccccc1)c1ccc(Br)cc1 | . | 0.4 | . | . | . | .
CCOC(=O)C1CCN(c2ncnc3c2[nH]c2cccc(OC)c23)CC1 | 27.1 | 4.4 | 124.7* | -2.2 | -5.7 | 2.8
CC1OC(OC2C(=O)c3c(O)cc(O)cc3OC2c2ccc(O)c(O)c2)C(O)C(O)C1O (stereo not given) | . | 7.0 | . | . | . | .
CC(C)(C)c1ccc(C(=O)/C=C2\NC(=O)CS2)cc1 | 47.8* | . | 2.1 | -3.1 | -2.0 | -1.1
Cc1ccc(-c2ccc(/C=N/NC(=O)Cc3nnc(N)s3)o2)cc1Cl | 29.1 | . | 1.8 | -7.9 | 1.4 | -0.1
COC(=O)c1ccc(/C=C/c2c(-c3ccc(OC)cc3)oc3ccc(N4CCOCC4)cc23)cc1 | 0.0 | . | 12.6 | 0.2 | -14.0 | -1.5
CN1c2cccc3cccc(c23)N(C)C1c1cccs1 | 12.7 | 23.8 | -1.4 | 0.8 | 7.6 | 1.5
CCCCCCCCCCCCCCC[C@@H](O)[C@@H](N)CO | 7.8 | . | -1.7 | 47.9* | . | .
CC(=NNC(=O)c1nnn(-c2nonc2N)c1CN1CCc2ccccc21)c1ccccc1O | . | -19.2 | . | . | . | .
Cc1ccc(S(=O)(=O)N(C)C)cc1NC(=O)c1cc(-c2ccco2)nc2ccccc12 | 9.6 | 5.5 | 44.9* | -2.3 | -4.8 | -1.4
Cc1c(/C=N/NC(=O)C(NC(=O)c2ccc3c(c2)OCO3)C(C)C)c2ccccc2n1C (stereo not given) | 37.9* | . | 2.2 | -0.8 | -2.1 | 1.4
COCCn1c(=N)c(C(=O)NCc2ccco2)cc2c(=O)n3ccccc3nc21 | 2.6 | 14.2 | 137.8* | 1.2 | 1.6 | -0.7
COc1cc(C=O)ccc1O | 57.7* | . | -1.0 | -1.4 | . | .
CC(=NNC(=O)c1ccc(-c2ccccc2)cc1)c1ccco1 | . | 1.1 | . | . | . | .
O=C(N/N=C/c1c(O)n(Cc2ccccc2)c(=O)[nH]c1=O)c1ccccc1O | 34.8* | 8.0 | 9.3 | 4.2 | -29.7 | 0.8
CC(C)CC(CO)N1CCN(Cc2ccc([N+](=O)[O-])cc2)CCC1=O (stereo not given) | . | 2.7 | . | . | . | .
COc1ccc(C2C=CCN(C(=O)C(Cc3ccccc3)NC(=O)OCC3c4ccccc4-c4ccccc43)CC(=O)N2Cc2ccc(F)cc2)cc1 (stereo not given) | . | 9.3 | . | . | . | .
O=C1CCCc2nc(N3CCCCC3)sc21 | 32.5* | . | 0.7 | -3.1 | 6.6 | -2.4
O=C(/C=C/c1ccc(F)cc1)Nc1ccc2[nH]c(=O)[nH]c2c1 | 41.6* | 6.5 | 1.9 | -0.6 | 13.9 | -0.5
Cn1c(CN2CCN(CCO)CC2)c(C#N)c2ccccc21 | 30.6* | 6.8 | 2.8 | -0.5 | -3.1 | -0.4
O=C(N/N=C\c1ccc(Cl)s1)c1cccs1 | 32.7* | . | -1.9 | -1.5 | -1.8 | 1.2
Cc1cc(=O)oc2cc(OC(=O)CCN3C(=O)c4ccccc4C3=O)ccc12 | 5.6 | 0.1 | + | -2.4 | -11.9 | 1.3
CC(CCC1CC(C)OC1=O)=NNC(N)=O (stereo not given) | . | 1.7 | . | . | . | .
Cc1cc(=O)oc2c3c(cc(OCC(=O)NCC(=O)O)c12)OC(C)(C)CC3 | 9.9 | -5.2 | + | 1.6 | 14.6 | 2.3
CCOc1ccc(NC(=S)Nc2cccc3cnccc23)cc1 | -0.7 | . | 1.2 | 2.1 | -5.6 | 1.7
SMILES | GDH-TPI counter | Mtb hypoxia rep | Mtb FBA inh | FadD28 binding | Rv3671c protease | Mtb UGM inh
Cc1cc(C(=O)NN=Cc2ccccn2)n[nH]1 | . | 2.0 | . | . | . | .
COc1cccc(C=NNC(=O)C(c2ccncc2)N2CCOCC2)c1 (stereo not given) | . | 6.9 | . | . | . | .
O=C(O)Cn1cc(C=NNc2ccc([N+](=O)[O-])cn2)c2ccccc21 | . | 14.5 | . | . | . | .
N#Cc1nc(-c2ccco2)oc1N1CCC(C(N)=O)CC1 | 10.0 | -4.3 | 123.7* | -3.0 | 1.5 | -1.8
O=S(=O)(Nc1nc2ccccc2nc1NCc1ccco1)c1ccc(F)cc1 | 34.5* | -5.5 | 12.0 | 0.1 | -5.1 | -0.2
CNC(=O)C1CCN(S(=O)(=O)c2c(C)noc2/C=C/c2cccc(OC)c2)CC1 | 31.7* | . | 14.4 | -3.8 | -0.8 | -0.9
O=C(CSc1nc(O)cc(=O)n1-c1ccccc1)Nc1nc2ccccc2s1 | -0.8 | 6.3 | -0.4 | 12.7* | -97.7 | 4.2
O=C(/C=C(\c1ccc(Cl)cc1)n1cncn1)c1ccc(Cl)cc1 | 4.6 | 36.0* | 1.5 | -0.5 | -6.7 | 3.3
C#CCOCCOCCOCCNc1nc(N2CCN(C(=O)Cn3cc(CCCN=C(N)N)nn3)CC2)nc(N2CCN(C(=O)C(C(C)CC)n3cc(CCC(=O)O)nn3)CC2)n1 (stereo not given) | . | 5.9 | . | . | . | .
CC(=O)Oc1cccc2c1C(=O)c1c(OC(C)=O)cc(C(=O)O)cc1C2=O | 11.9 | . | -6.6 | 3.1 | -6.8 | -0.8
C[C@H](CO)N1C[C@H](C)[C@@H](CN(C)C(=O)Nc2ccc3c(c2)OCO3)Oc2c(NS(=O)(=O)c3ccccc3)cccc2C1=O | 0.0 | . | 4.9 | 2.7 | 0.5 | 1.7
O=C(OCC(=O)c1ccc(Cl)s1)c1cncc(Br)c1 | 8.4 | 28.9* | -0.1 | -3.1 | -12.1 | -0.4
Cc1ccc2c(CN3CCCCC3)cc(=O)oc2c1 | 6.0 | 10.5 | 2.8 | 0.4 | -4.8 | 0.2
Cc1ccc(S(=O)(=O)Nc2ccc(-c3nc4ccc(C)cc4s3)cc2)cc1 | 9.9 | -4.6 | 183.4* | -0.8 | -12.5 | 1.1
CC(=O)c1ccc(NC(=O)/C(=C\c2ccco2)NC(=O)c2ccco2)cc1 | 30.9* | . | 0.2 | 0.2 | -2.2 | -1.3
Oc1ccc2ccccc2c1N=Nc1ccccc1F | 5.1 | 7.9 | -0.5 | -0.7 | 0.0 | 2.8
Cc1ccc(-c2nn3c(C)nnc3s2)cc1N | 19.1 | 0.7 | 15.7 | -1.5 | -4.7 | 2.3
CCN1CC2C3C(=O)N(Cc4ccccc4)C(=O)C3[C@](C)(C1=O)N2C(=O)c1ccc(C(F)(F)F)cc1 (stereo not given in full) | . | 0.8 | . | . | . | .
CCC1(CC)Cc2ccccc2-c2nc(NCCO)[nH]c(=O)c21 | 19.8 | 3.0 | 168.5* | -4.2 | -6.8 | 2.4
Cc1ccc(S(=O)(=O)N=C2CN(C)C(=O)N2C)cc1 | . | 12.5 | . | . | . | .
NCCCn1c(C(=O)c2ccc(Cl)cc2)c2ccc([N+](=O)[O-])cc2[n+]1[O-] | 6.0 | 22.9 | -1.7 | -2.3 | 2.4 | 0.1
O=C1NC(=O)N(Cc2ccc(F)cc2)C(=O)/C1=C\c1ccc(N2CCCC2)cc1 | 33.2* | 16.7 | 0.0 | -2.1 | -24.1 | -2.0
O=C(O)c1cc(NN=Cc2ccc3c(c2)OCCO3)ccc1Cl | . | 2.1 | . | . | . | .
CC(C(=O)Nc1ccc2ccccc2c1)C1C[C@@]1(C)C(NC(=O)c1cnccn1)c1ccccc1 (stereo not given in full) | . | -1.7 | . | . | . | .
COc1ccc(-n2c(C)cc(/C=C3\C(=N)N4N=C(CC(=O)N5CCOCC5)SC4=NC3=O)c2C)cc1 | 45.7* | 5.7 | -2.0 | -0.3 | -14.3 | 2.0
COc1ccc2[nH]c(C(=O)N/N=C/c3ccc(OC)c(O)c3)cc2c1 | 48.5* | . | -0.1 | -2.3 | 13.2 | 2.5
Cc1cc2nc(-c3ccc[nH]c3=O)[nH]c2cc1C | 26.3 | 2.9 | + | -2.9 | -17.7 | 0.8
